This passage reports Potency and outcome results from PubChem BioAssay (Tox21).

Experiment [1] can be described thus: qHTS assay to identify aromatase inhibitors - cell viability counter screen (AID 743084).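 Note: cells stimulated with testosterone during compound exposure; nearly all actives have a fitted effect of over 55% in size.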 Note: potency is the fitted concentration of half-maximal effect.
Experiment [2] has as its target Aryl hydrocarbon receptor (Homo sapiens) (UniProt P35869). Kind of experiment: qHTS assay to identify small molecule that activate the aryl hydrocarbon receptor (AhR) signaling pathway (AID 743085).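 For activation: HG2L7.5c1 human HepG2 liver cells with stably integrated DRE-driven firefly reporter; series mostly up to about 70 µM.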 Note: nearly all actives have a fitted effect of over 15% in size. Note: potency is the fitted concentration of half-maximal effect. The method, boiled down:
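Luminescence (ONE-Glo) from a dioxin-responsive-element luciferase reporter in HG2L7.5c1 HepG2 cells after 24 hr compound exposure at 37C; viability measured by CellTiter-Fluor fluorescence beforehand.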
(In general: Quantitative high-throughput screening tests each substance at several concentrations.)

Experiment [3] deals with Peroxisome proliferator-activated receptor gamma (Homo sapiens) (UniProt P37231). As to the kind of experiment: qHTS assay to identify small molecule agonists of the peroxisome proliferator-activated receptor gamma (PPARg) signaling pathway (AID 743094; active = well fitted activation curve with a large enough effect in the signal ratio in the repeat runs, not every such curve was filed as active; the % refers to the signal ratio). The method, boiled down:
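Reporter activation was scored by fluorescence of cleaved LiveBLAzer B/G substrate (1 h, room temperature) in PPARg-bla HEK293H cells previously treated 17 h at 37C with DMSO-dissolved compounds.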

The nature of experiment [4]: qHTS assay to identify small molecule antagonists of the peroxisome proliferator-activated receptor gamma (PPARg) signaling pathway - cell viability counter screen (AID 743194). Note: nearly all actives have a fitted effect of over 55% in size. Conditions: Potency: co-treated with 50 nM rosiglitazone unless noted. The method, boiled down: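 Cytotoxicity counter screen in PPARg-bla HEK293H cells, same wells as reporter assay. Compounds plus 50 nM rosiglitazone (final) for 17 h at 37 C, then viability read by CellTiter-Glo luminescence.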

Experiment [5] is described as follows: qHTS assay for small molecule agonists of the antioxidant response element (ARE) signaling pathway - cell viability counter screen (AID 743203; calls by dose curve; note: nearly all actives have a fitted effect of over 55% in size). The method, boiled down: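 Viability counter screen: stably transfected ARE-bla HepG2 line, 16 hrs compound exposure at 37C/5% CO2, ATP-based CellTiter-Glo luminescence measured in the reporter wells.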
Experiment [6] is described as follows: qHTS assay for small molecule activators of the heat shock response signaling pathway - cell viability counter screen (AID 743209). Note: nearly all actives have a fitted effect of over 50% in size. The method, boiled down: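 Viability of HSE-bla HeLa cells is measured with CellTiter-Glo in the wells already used for the reporter read. Compound exposure lasts 5 h at 37 C, and luminescence is read after 30 min at room temperature.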

A short description of experiment [7]: qHTS assay to identify small molecule agonists of the peroxisome proliferator-activated receptor delta (PPARd) signaling pathway - cell viability counter screen (AID 743211). Note: nearly all actives have a fitted effect of over 55% in size. Note: potency is the fitted concentration of half-maximal effect. The method, boiled down:
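Viability was measured as CellTiter-Glo luminescence (30 min, room temperature) in the same wells as the beta-lactamase readout. GeneBLAzer PPARd UAS-bla HEK293H cells received compound after 5 h plating and were incubated 17 h at 37 C.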

The target in experiment [8] is Peroxisome proliferator-activated receptor delta (Homo sapiens) (UniProt Q03181). Kind of experiment: qHTS assay to identify small molecule agonists of the peroxisome proliferator-activated receptor delta (PPARd) signaling pathway (AID 743212; calls by dose curve; note: potency is the fitted concentration of half-maximal effect). The method, boiled down: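 Read-out: beta-lactamase FRET fluorescence after 2 h room-temperature incubation with LiveBLAzer B/G substrate. Cells were HEK293H carrying a UAS-bla reporter for PPARd, treated at 37 C with DMSO-dissolved compounds.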
Chain of Peroxisome proliferator-activated receptor delta (Homo sapiens) (Q03181 whole entry, looked up): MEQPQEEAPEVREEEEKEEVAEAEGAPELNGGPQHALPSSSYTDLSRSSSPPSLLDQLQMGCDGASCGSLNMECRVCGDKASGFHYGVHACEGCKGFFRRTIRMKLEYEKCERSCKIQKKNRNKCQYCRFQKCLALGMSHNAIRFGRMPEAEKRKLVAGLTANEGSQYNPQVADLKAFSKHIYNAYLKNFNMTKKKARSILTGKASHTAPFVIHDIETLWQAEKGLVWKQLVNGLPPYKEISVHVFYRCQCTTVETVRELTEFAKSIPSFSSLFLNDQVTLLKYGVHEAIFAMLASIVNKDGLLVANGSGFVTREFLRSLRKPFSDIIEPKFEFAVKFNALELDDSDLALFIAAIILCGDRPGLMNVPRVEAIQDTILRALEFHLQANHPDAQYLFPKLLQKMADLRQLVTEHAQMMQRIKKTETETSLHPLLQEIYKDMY

Experiment [9] concerns the target Bile acid receptor (Homo sapiens) (UniProt Q96RI1). Kind of experiment: qHTS assay to identify small molecule antagonists of the farnesoid-X-receptor (FXR) signaling pathway (AID 743217; active = well fitted inhibition curve with a large enough effect in the signal ratio in the repeat runs, not every such curve was filed as active; the % refers to the signal ratio). The method, boiled down: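 Screen of the Tox21 10K library in quantitative HTS format using FXR-UAS-bla HEK 293T reporter cells. Agonist chenodeoxycholic acid, 50 uM final, added with compounds; 16 h incubation at 37 °C; beta-lactamase FRET fluorescence measured.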

The target is the same in experiment [10]. As to the kind of experiment: qHTS assay to identify small molecule agonists of the farnesoid-X-receptor (FXR) signaling pathway (AID 743220; active = well fitted activation curve with a large enough effect in the signal ratio in the repeat runs, not every such curve was filed as active; the % refers to the signal ratio). The method, boiled down:
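FXR-UAS-bla HEK 293T cells carrying a UAS-driven beta-lactamase reporter were plated for 5 h at 37C/5% CO2, then exposed to DMSO-dissolved Tox21 10K compounds for 16 h at 37C. A LiveBLAzer B/G FRET substrate was loaded for 2 h at room temperature before fluorescence reading.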

Experiment [11] is described as follows: qHTS assay to identify small molecule antagonists of the farnesoid-X-receptor (FXR) signaling pathway - cell viability counter screen (AID 743221; active = well fitted cell-killing curve with a large enough effect in the repeat runs, not every such curve was filed as active; note: nearly all actives have a fitted effect of over 50% in size). The method, boiled down: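 Cytotoxicity counter screen run in the FXR-bla reporter wells: HEK 293T cells exposed to compound with 50 uM (final) chenodeoxycholic acid for 16 h, 37 C, then viability measured by CellTiter-Glo luminescence after 30 min, room temperature.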

Experiment [12] concerns the target Vitamin D3 receptor (Homo sapiens) (UniProt P11473). As to the kind of experiment: qHTS assay to identify small molecule agonists of the vitamin D receptor (VDR) signaling pathway (AID 743222; calls by dose curve). The method, boiled down:
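Fluorescence from cleaved LiveBLAzer B/G FRET substrate served as readout. VDR-bla cells had been treated 16 h at 37C with test compounds in DMSO, following a 4 h settling period, and substrate was loaded for 2 h at RT.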

Experiment [13] is described as follows: qHTS assay to identify small molecule that activate the aryl hydrocarbon receptor (AhR) signaling pathway - cell viability counter screen (AID 743086).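 Note: HepG2 liver cells carrying the AhR DRE luciferase reporter; series mostly up to about 70 µM; nearly all actives have a fitted effect of over 45% in size.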 The method, boiled down: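 HepG2-AhR-luc (HG2L7.5c1) cells, 4000/well, treated 24 h at 37 C with compound; viability measured as CellTiter-Fluor fluorescence after 30 min in the same wells as the luciferase read.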

Experiment [14] in a line: qHTS assay for small molecule agonists of the antioxidant response element (ARE) signaling pathway (AID 743202; active = well fitted activation curve with a large enough effect in the signal ratio in the repeat runs, not every such curve was filed as active; the % refers to the signal ratio; note: potency is the fitted concentration of half-maximal effect). The method, boiled down: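 HepG2 ARE-bla reporter line, 2,000 cells/well; 5 h preincubation 37 C/5% CO2; compound (DMSO) 16 h 37 C; B/G FRET substrate 2 h RT; fluorescence intensity.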
Experiment [15] can be described thus: qHTS assay to identify small molecule antagonists of the peroxisome proliferator-activated receptor delta (PPARd) signaling pathway - cell viability counter screen (AID 743213). Note: nearly all actives have a fitted effect of over 50% in size. The method, boiled down: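 In this counter screen, HEK293H cells carrying a UAS-beta-lactamase reporter are co-treated with test compounds and 300 nM L165041 (final) for 17 h at 37 C; cell viability is quantified by CellTiter-Glo luminescence.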

The target in experiment [16] is Vitamin D3 receptor (Homo sapiens) (UniProt P11473). As to the kind of experiment: qHTS assay to identify small molecule antagonists of the vitamin D receptor (VDR) signaling pathway (AID 743223; active = well fitted inhibition curve with a large enough effect in the signal ratio in the repeat runs, not every such curve was filed as active; the % refers to the signal ratio). The method, boiled down: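 Antagonist mode: compound added to VDR-bla cells alongside agonist 1alpha,25-dihydroxyvitamin D3 (3 nM final), incubation 16 h at 37C. Read-out is LiveBLAzer FRET fluorescence, 2 h at room temperature.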
Chain of Vitamin D3 receptor (Homo sapiens) (P11473 whole entry, looked up): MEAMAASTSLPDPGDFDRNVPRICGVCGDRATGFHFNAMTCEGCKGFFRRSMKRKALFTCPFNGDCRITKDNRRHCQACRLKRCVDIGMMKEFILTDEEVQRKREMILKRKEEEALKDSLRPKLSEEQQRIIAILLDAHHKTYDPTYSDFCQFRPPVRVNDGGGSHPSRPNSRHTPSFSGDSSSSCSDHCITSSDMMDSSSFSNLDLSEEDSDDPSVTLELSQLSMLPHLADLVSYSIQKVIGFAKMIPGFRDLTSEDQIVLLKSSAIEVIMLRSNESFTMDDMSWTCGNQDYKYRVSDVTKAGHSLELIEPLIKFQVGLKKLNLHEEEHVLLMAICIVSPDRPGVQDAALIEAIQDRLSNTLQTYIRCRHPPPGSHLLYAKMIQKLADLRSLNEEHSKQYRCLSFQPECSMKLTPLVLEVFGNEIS

The target of experiment [17] is Peroxisome proliferator-activated receptor gamma (Homo sapiens) (UniProt P37231). As to the kind of experiment: qHTS assay to identify small molecule antagonists of the peroxisome proliferator-activated receptor gamma (PPARg) signaling pathway (AID 743191; calls by dose curve; note: nearly all actives have a fitted effect of over 30% in size; note: potency is the fitted concentration of half-maximal effect). The method, boiled down: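 GeneBLAzer PPARg UAS-bla HEK293H cells, 5 h post-plating, exposed to compounds 17 h at 37C. LiveBLAzer B/G FRET substrate added for 1 h at room temperature; beta-lactamase reporter read by fluorescence intensity.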
Chain of Peroxisome proliferator-activated receptor gamma (Homo sapiens) (P37231 whole entry, looked up): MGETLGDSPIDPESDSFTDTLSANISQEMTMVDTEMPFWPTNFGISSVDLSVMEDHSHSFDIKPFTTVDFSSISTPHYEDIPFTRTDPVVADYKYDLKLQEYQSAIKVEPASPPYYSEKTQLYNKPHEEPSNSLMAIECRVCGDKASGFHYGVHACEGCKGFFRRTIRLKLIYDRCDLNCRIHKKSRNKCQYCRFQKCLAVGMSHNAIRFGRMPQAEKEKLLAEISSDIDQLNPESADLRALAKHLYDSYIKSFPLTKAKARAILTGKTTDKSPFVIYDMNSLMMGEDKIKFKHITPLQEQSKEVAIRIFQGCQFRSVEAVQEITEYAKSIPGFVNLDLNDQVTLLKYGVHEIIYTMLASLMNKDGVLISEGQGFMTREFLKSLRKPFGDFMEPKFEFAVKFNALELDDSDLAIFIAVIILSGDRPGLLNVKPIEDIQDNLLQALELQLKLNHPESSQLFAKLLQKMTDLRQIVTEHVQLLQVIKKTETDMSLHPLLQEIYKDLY

A short description of experiment [18]: qHTS assay for small molecule activators of the heat shock response signaling pathway (AID 743210; active = well fitted activation curve with a large enough effect in the signal ratio in the repeat runs, with a control signal flat, not every such curve was filed as active; the % refers to the signal ratio; note: potency is the fitted concentration of half-maximal effect; for activation: series mostly up to about 63 µM). The method, boiled down: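 Beta-lactamase reporter read-out: FRET substrate fluorescence after 2.5 h at RT, following 5 h compound treatment at 37 C of HeLa cells carrying HSE-driven bla reporter; quantitative HTS format.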
In experiment [19] the target is Peroxisome proliferator-activated receptor delta (Homo sapiens) (UniProt Q03181). As to the kind of experiment: qHTS assay to identify small molecule antagonists of the peroxisome proliferator-activated receptor delta (PPARd) signaling pathway (AID 743215; active = well fitted inhibition curve with a large enough effect in the signal ratio in the repeat runs, not every such curve was filed as active; the % refers to the signal ratio;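 note: cells stimulated with agonist L165041 at 300 nM final during compound exposure; series mostly up to about 62 µM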). The method, boiled down:
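Plated HEK293H PPARd-bla cells rested 5 h at 37 C and 5% CO2. Compound, then agonist L165041 at 300 nM final, was added; 17 h at 37 C followed. Substrate loading, 2 h room temperature, fluorescence measured.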

Experiment [20] in a line: qHTS assay to identify small molecule agonists of the farnesoid-X-receptor (FXR) signaling pathway - cell viability counter screen (AID 743218). Note: nearly all actives have a fitted effect of over 45% in size. The method, boiled down:
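Viability of FXR-bla HEK 293T cells is measured by ATP-based CellTiter-Glo luminescence following 16 h compound treatment at 37 C and a prior 2 h room-temperature beta-lactamase substrate step.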

“And” between values parts separate entries of the source, which are not always exact repeats. Equal values may be shown once. Inconclusive results are not listed. Some structures have more than one record in an assay (separate samples or runs), and their calls can disagree. The source made the active and inactive calls. Unless noted, calls come from the whole dose curve; as a rule, active = well fitted curve in the direction sought with a large enough effect in the repeat runs; inconclusive = weak or mixed curves; inactive = no such curve, though single readings can be large; an effect the other way counts as inactive or inconclusive.

Chain of Bile acid receptor (Homo sapiens) (Q96RI1 whole entry, looked up): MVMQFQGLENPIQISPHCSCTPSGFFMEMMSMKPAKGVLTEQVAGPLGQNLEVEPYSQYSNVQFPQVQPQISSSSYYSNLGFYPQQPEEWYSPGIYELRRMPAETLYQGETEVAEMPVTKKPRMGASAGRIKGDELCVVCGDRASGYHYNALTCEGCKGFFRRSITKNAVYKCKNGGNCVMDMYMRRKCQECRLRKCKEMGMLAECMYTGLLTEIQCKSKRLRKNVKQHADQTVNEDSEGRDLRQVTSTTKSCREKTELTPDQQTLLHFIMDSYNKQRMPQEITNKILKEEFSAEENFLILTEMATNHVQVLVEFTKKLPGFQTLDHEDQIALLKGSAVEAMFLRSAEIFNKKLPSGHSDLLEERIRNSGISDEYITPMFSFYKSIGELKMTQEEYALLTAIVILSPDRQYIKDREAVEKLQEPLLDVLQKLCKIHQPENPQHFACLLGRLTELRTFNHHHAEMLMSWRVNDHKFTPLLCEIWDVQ
Chain of Aryl hydrocarbon receptor (Homo sapiens) (P35869 whole entry, looked up): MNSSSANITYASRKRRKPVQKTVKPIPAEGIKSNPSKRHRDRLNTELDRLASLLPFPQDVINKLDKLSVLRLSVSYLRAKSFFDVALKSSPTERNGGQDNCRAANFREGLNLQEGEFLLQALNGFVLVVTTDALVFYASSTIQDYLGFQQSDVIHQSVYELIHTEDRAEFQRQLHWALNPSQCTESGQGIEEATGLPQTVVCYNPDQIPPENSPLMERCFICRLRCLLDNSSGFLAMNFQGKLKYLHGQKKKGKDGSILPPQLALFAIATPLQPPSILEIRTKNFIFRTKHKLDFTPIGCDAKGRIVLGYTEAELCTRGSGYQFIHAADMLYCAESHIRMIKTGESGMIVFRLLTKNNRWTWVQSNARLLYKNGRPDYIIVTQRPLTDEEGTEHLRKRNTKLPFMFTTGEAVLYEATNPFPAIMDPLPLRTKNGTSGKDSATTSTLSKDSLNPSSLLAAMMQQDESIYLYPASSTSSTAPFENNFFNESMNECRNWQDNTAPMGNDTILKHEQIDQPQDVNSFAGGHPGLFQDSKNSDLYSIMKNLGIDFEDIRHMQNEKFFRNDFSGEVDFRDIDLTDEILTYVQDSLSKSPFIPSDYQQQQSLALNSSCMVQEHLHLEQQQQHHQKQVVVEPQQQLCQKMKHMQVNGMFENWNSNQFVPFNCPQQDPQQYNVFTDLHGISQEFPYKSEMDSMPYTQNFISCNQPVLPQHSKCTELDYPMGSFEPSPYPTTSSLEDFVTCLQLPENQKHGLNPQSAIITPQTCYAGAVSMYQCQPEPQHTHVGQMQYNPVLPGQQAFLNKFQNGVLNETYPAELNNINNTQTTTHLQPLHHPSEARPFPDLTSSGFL

Turning to `Nc1ccc(-c2ccc(N)c(N)c2)cc1N`, the Potency in experiment [1] was 54.3 µM (active) and inactive; in experiment [2], 484 nM (active) and 3.06 µM (active). The Potency result in experiment [3], in [4], in experiment [5], in experiment [6], in [7] and in experiment [8] was “inactive” each time. The Potency entry in experiment [9] and in experiment [11] was “inactive” throughout. The outcome in [10] and in experiment [12] was inactive.
`O=C(O)C(F)(F)C(F)(F)C(F)(F)C(F)(F)C(F)(F)C(F)(F)C(F)(F)F`: the Potency result in experiment [1], in experiment [2], in experiment [13], in experiment [4], in [5] and in experiment [6] was “inactive” each time. Further, the Potency result in [7], in [15] and in experiment [11] was “inactive” throughout. Moreover, the Potency in experiment [14] is 27.3 µM (active) and 21.6 µM (active); in experiment [8] it was 19.4 µM (active). In addition, the call in experiment [12] and in experiment [16] was inactive.
As for `NNC(=S)NN`, the Potency result in experiment [1], in [13], in experiment [3], in experiment [17], in experiment [4] and in experiment [14] was “inactive” throughout. Further, the Potency result in experiment [5], in experiment [6], in [8], in experiment [15], in experiment [19] and in [20] was “inactive” throughout. Also, the Potency result in experiment [11] was “inactive”. Besides, the Potency in experiment [18] is 1.79 µM (active) and 4.36 µM (active). Besides, the call in experiment [12] and in experiment [16] was inactive.
Turning to `CCC(C)(c1ccc(O)cc1)c1ccc(O)cc1`, the Potency entry in experiment [1], in experiment [2], in [13], in experiment [4], in experiment [5] and in experiment [6] was “inactive” each time. The Potency result in experiment [15], in [20] and in experiment [11] was “inactive” each time. Moreover, the Potency in experiment [17] is 30.9 µM (active) and 38.9 µM (active); in experiment [7], 54.9 µM (active) and inactive.
Turning to `O=Cc1ccco1`, the Potency result in experiment [1], in experiment [2], in experiment [13], in experiment [4], in experiment [14] and in experiment [5] was “inactive” in each case. Moreover, the Potency result in experiment [6], in experiment [18], in experiment [7], in [8], in experiment [15] and in experiment [19] was “inactive” in each case. Besides, in [11], the Potency entry was “inactive”. Also, the outcome in experiment [12] and in experiment [16] was inactive.
Consider `Cc1ccc(N)c(N)c1`, for which the Potency entry in [13], in [4], in [5], in experiment [6], in experiment [7] and in experiment [15] was “inactive” in each case. The Potency entry in [20] and in [11] was “inactive” throughout. For the same compound, in experiment [14], the Potency was 8.66 µM (active) and 10.9 µM (active). Besides, the outcome in experiment [12] and in experiment [16] was inactive.
In the case of `CN(C)c1ccc(C(=O)c2ccc(N(C)C)cc2)cc1`, the Potency result in experiment [1], in experiment [4], in [5], in [6], in experiment [18] and in experiment [15] was “inactive” each time. Besides, the Potency entry in experiment [20] and in experiment [11] was “inactive” in each case. For the same compound, the Potency in experiment [2] was 428 nM (active) and 3.86 µM (active). The compound was classed as inactive in experiment [12].
